The whole screen tested about 320,000 compounds, of which about 2,200 (0.69%) were called active.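 The calls were made as follows: active = inhibition above the mean of all tested compounds plus 3 SD, cutoff set per campaign (cut at about 30% in these data); inactive = the rest.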 The entries come from a sample that favours actives as a whole.
target: Bcl-2-like protein 1 (Homo sapiens) (UniProt Q07817); experiment: Bcl-xL/Bim BH3 interaction blockers – biochemical, fluorescence polarization, HTS, primary screen (AID 2129); conditions: GST-Bcl-xL / FITC-Bim BH3 peptide fluorescence polarization; at 10.9 µM; hits give high values;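 also: 0% = DMSO wells and 100% = unlabeled Bim-BH3 peptide competitor; inhibitors lower millipolarization by displacing the labeled peptide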
Sequence (Q07817 whole entry, looked up): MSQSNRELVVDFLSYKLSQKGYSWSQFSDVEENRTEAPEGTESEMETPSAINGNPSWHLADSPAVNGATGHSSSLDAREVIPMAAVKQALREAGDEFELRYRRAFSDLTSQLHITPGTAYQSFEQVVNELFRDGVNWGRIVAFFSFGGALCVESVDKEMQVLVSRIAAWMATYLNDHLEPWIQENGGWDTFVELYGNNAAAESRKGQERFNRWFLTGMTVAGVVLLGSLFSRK

Compound | inhibition
CC1(C)C=C2[C@H]3CC[C@@H]4[C@@]5(C)CCC(=O)C(C)(C)[C@@H]5CC[C@@]4(C)[C@]3(C)CC[C@@]2(C(=O)O)CC1 | 5.29% (inactive)
CCCOCC(O)CC(CC)C(=O)NNC(=S)Nc1ccccc1 (stereo not given) | 2.96% (inactive)
Cc1cc(F)ccc1N1CCC(N2CCN(C)C(CCO)C2)CC1 (stereo not given) | 8.78% (inactive)
COc1ccc(C(=O)N(Cc2ccccc2)c2ccc(C)cc2)cc1S(=O)(=O)N1CCOCC1 | 5.85% (inactive)
COc1ccc(-c2onc3ccc(C(C)=O)cc23)cc1 | 178% (active)
COc1ccccc1N1CCN(c2nc(C)cc(=O)[nH]2)CC1 | 1.46% (inactive)
CC(C)(CSc1nncn1/N=C/c1ccco1)NS(=O)(=O)c1ccc(Cl)cc1 | 4.42% (inactive)
O=C(Oc1cccc(O)c1)C1CCCCC1 | 1.38% (inactive)
O=C(CNC(=O)c1ccc(F)cc1)c1ccccc1 | -1.14% (inactive)
COc1ccc2nc(SCc3ccccc3)nc(C)c2c1 | 1.64% (inactive)
Cn1c(CC(=O)NNC(=O)c2ccccc2F)nc2ccccc21 | 4.35% (inactive)
COCCn1c(N)c(NCc2ccccc2)c(=O)[nH]c1=O | 64.6% (active)
COc1ccc2c(c1)CCc1cn3ncc(C#N)c3nc1-2 | 5.65% (inactive)
NC(=O)c1ccc(Nc2ccc3c(c2)CCC3)c([N+](=O)[O-])c1 | 2.16% (inactive)
COc1ccc(CNc2nc3c(c(=O)[nH]c(=O)n3C)n2Cc2ccccc2)cc1 | 2.21% (inactive)
FC(F)(F)c1cccc(Nc2ncnc3ccccc23)c1 | -2.73% (inactive)
COc1cccc(Nc2ncccc2C(=O)O)c1 | 6.39% (inactive)
CC(C)(C)n1ncc2c(=O)n(Cc3ccc(Cl)cc3)cnc21 | 4.43% (inactive)
Cc1ccnc(NC(=O)C2CCN(S(=O)(=O)c3c(C)c(C)cc(C)c3C)CC2)c1 | -0.18% (inactive)
Cc1c(Cl)cnc(NC(=O)COC(=O)c2ccc(S(=O)(=O)NCc3ccco3)cc2)c1Cl | 35.9% (active)
CCN1CC=C2C(C#N)=C(N)C(C#N)(C#N)[C@H](c3ccoc3)[C@H]2C1 | 148% (active)
COc1ccccc1CNS(=O)(=O)c1ccc2c(c1)NC(=O)CS2 | -2.44% (inactive)
COc1cc(OC)cc(-c2c(-c3cccs3)c3cc(-c4ccc(OC)cc4F)ccc3n2C)c1 | -0.84% (inactive)

Compound | inhibition
CCCCCCNS(=O)(=O)c1ccccc1Br | -2.11% (inactive)
COc1ccc(CNC(=O)c2cc3c(=O)n4ccccc4nc3n(CC3CCCO3)c2=N)cc1 (stereo not given) | 8.61% (inactive)
COc1cc([C@H](Cc2ccccc2)NC(C)=O)oc(=O)c1 | 48.2% (active)
Cc1cccc[n+]1CC(=O)c1ccccc1 | 2.8% (inactive)
Cc1sc(NC(=O)c2ccc3ncsc3c2)c(C(N)=O)c1C | 4.75% (inactive)
O=C(COc1cccc(Cl)c1)NCc1ccccc1 | 3.14% (inactive)
CCOC(=O)c1cc(C#N)c(N2CCCCC2)nc1-c1ccccc1 | -1.67% (inactive)
CNc1nc(-c2ccccc2)cc(-c2ccccc2)n1 | 2.12% (inactive)
CC(=O)NNC(=O)c1csc(Cc2c(Cl)sc3ccc(Cl)cc23)n1 | 1.7% (inactive)
CCc1c(C)nc2c(OC)cccc2c1Cl | 7.8% (inactive)
CCOc1nc(OCC)nc(-n2cc(-c3ccccc3)nn2)n1 | 6.35% (inactive)
CC1CCN(C(=O)COC(=O)c2cc(S(=O)(=O)N3CCOCC3)ccc2Cl)CC1 | -2.49% (inactive)
Cc1cc(C)c(/C=C2\C(=O)Nc3ccccc32)[nH]1 | 163% (active)
Cc1cc(NC(=O)CSc2nc3c(cc2C#N)CCCCC3)no1 | 0.61% (inactive)
O=C(COC(=O)c1ccccc1C(=O)N1CCN(c2ccccc2)CC1)NCc1ccccc1 | 56.5% (active)
CCC(CC)c1nnc(NC(=O)/C=C/c2ccco2)s1 | 4.39% (inactive)
O=C(Nn1c(SCc2ccc([N+](=O)[O-])cc2)nc2ccccc2c1=O)c1ccc(F)cc1 | -2.84% (inactive)
CCOCCCNc1nc(-c2ccccc2)nc2ccccc12 | 1.72% (inactive)
CCCC1OC23CCCCC2C(C#N)(C#N)C1(C#N)C(=N)O3 (stereo not given) | 82.8% (active)
O=c1[nH]n2c(-c3ccccc3)nc(O)c2c2ccccc12 | -0.91% (inactive)
COc1ccc(CNC(=O)c2c[nH]c3c(OC)cc(OC)cc3c2=O)cc1 | 1.75% (inactive)
CCn1c2c(c3ccc(OC)cc31)CCCC2=O | 5.26% (inactive)
Cc1cc2ccccc2n1CCC(=O)O | 52.5% (active)

Compound | inhibition
COC(=O)CCCC1=CC2=CC(=O)C(C)(OC(=O)c3cccs3)C(=O)C2=CN1CC(C)C (stereo not given) | 8.79% (inactive)
COc1ccc(CCn2c(=N)c(C(=O)NCC3CCCO3)cc3c(=O)n4cccc(C)c4nc32)cc1OC (stereo not given) | 1.5% (inactive)
Cc1ccccc1CSCCNC(=O)c1ccc(Cl)c(S(=O)(=O)N2CCOCC2)c1 | 3% (inactive)
Oc1ccc(-c2onc3ccc(Cl)cc23)cc1 | 3.11% (inactive)
CSc1ccc(CN2C(=O)NC3(CCCCCC3)C2=O)cc1 | 0.37% (inactive)
COc1ccc(-n2ncc3c2CC(C)(C)CC3NC(=O)CCc2c(C)nn(C)c2C)cc1 (stereo not given) | 6.1% (inactive)
COc1cc(SC)ccc1C(=O)Nc1cc(C)ccn1 | -0.05% (inactive)
CC(=O)C1(C)N(O)C(C)(C)C(c2cccs2)=[N+]1[O-] (stereo not given) | 6.8% (inactive)
CCOC(=O)c1cc2c(=O)n3ccccc3nc2n(CC(C)C)c1=NC(=O)c1c(-c2c(F)cccc2Cl)noc1C | 3.3% (inactive)
COC(=O)c1sc(NC(=S)NC(=O)c2ccc(C)cc2)nc1C | 90.6% (active)
CN(C(=O)COC(=O)c1cc(-c2ccco2)nc2ccccc12)C1CCS(=O)(=O)C1 (stereo not given) | 38.9% (active)
Cc1ccc(NC(=O)C2CC2c2ccccc2)cc1 (stereo not given) | 2.22% (inactive)
CN(CCOc1ccccc1)C(=O)c1cc(-c2ccco2)nc2ccccc12 | 30.5% (active)
COc1ccc(CN2CCn3ncc(C(=O)Nc4ccc(Cl)cc4Cl)c3C2=O)cc1 | 2.02% (inactive)
CC1CCN(C(=O)COC(=O)c2cc(=O)[nH]c3ccccc23)CC1 | 2.08% (inactive)
O=C1c2ccccc2C(=O)N1c1cccc2ccccc12 | 4.16% (inactive)
CCCn1c(C2CCCN2c2nc(-c3ccc(OC)cc3)cs2)nc2ccccc21 (stereo not given) | 7.05% (inactive)
O=C(CSc1nc2ccccc2c(=O)n1-c1ccc(F)cc1)NC1CC1 | 6.71% (inactive)
N#CCc1c(C#N)c(N)nc(N2CCCC2)c1C#N | 1.69% (inactive)
CCCc1c(C)nc2c(Br)cccc2c1Cl | 2.17% (inactive)
COc1ccccc1C(=O)Nc1ccccc1C(=O)Nc1ccccc1 | -2.98% (inactive)
Cc1ccc(NC(=S)NC(=O)c2ccc(-c3ccccc3)cc2)cc1 | 1.62% (inactive)
COc1cccc(NC(=S)N(CCc2c(C)[nH]c3ccccc23)Cc2ccco2)c1 | -0.26% (inactive)

Compound | inhibition
O=c1[nH]c(=O)c2nc3ccccc3nc2[nH]1 | 33.4% (active)
O=C(NCCSCc1ccccc1)c1ccc(Cl)c(S(=O)(=O)N2CCOCC2)c1 | 1.38% (inactive)
O=C(Cn1cc(C(F)(F)F)ccc1=O)N/N=C/c1ccc(Cl)cc1Cl | 4.51% (inactive)
O=c1c2cc(-c3ccccc3)sc2nc2n1N=C(c1cccs1)CS2 | 7.98% (inactive)
N#Cc1c(N2CCCCC2)nc(N)c2c(N)nc(SCC(=O)O)cc12 | 34.7% (active)
Cc1nn(Cc2ccccc2)c(C)c1CNC(=O)c1ccc(F)c(S(=O)(=O)N2CCOCC2)c1 | 114% (active)
Cc1cc(C)cc(NC(=O)NCc2ccccn2)c1 | 0.71% (inactive)
O=C(c1ccc(F)c(S(=O)(=O)N2CCOCC2)c1)N(CCc1ccccc1)Cc1ccccc1 | 31.7% (active)
COc1ccc2[nH]c(C)c(CCN(Cc3cccs3)C(=S)Nc3ccccc3OC)c2c1 | 59.5% (active)
C/C(Cl)=C\Cn1c(Nc2cccc(C)c2)nc2c1c(=O)n(C)c(=O)n2C | 3.4% (inactive)
O=C1c2ccccc2C(=O)c2c1cccc2N1CCN(C/C=C/c2ccccc2)CC1 | 20.9% (inactive)
COc1ccccc1C(=O)N/C(=C/c1ccc2c(c1)OCO2)C(=O)Nc1cccc(C(=O)O)c1 | 8.09% (inactive)
Cc1ccc(CS(=O)(=O)CCC(=O)NCc2ccc(F)cc2)cc1 | -0.6% (inactive)
COc1cc(CN(C)Cc2nc3cc(C(F)(F)F)ccc3c(=O)[nH]2)ccc1OC(F)F | -2.06% (inactive)
O=C(C[n+]1cc(Br)cc2ccccc21)c1ccc(F)cc1 | 62.8% (active)
COc1cc(/C=C/C2=CC(C)(C)NC(=S)N2)cc(OC)c1OC | -3.53% (inactive)
O=C(Nc1nnc(SCc2ccccc2Cl)s1)c1cccc([N+](=O)[O-])c1 | 9.99% (inactive)
O=C(O)c1ccccc1CSc1nc2ccccc2s1 | 15.6% (inactive)
Cc1cc(N2C(=O)C(O)=C(C(=O)c3ccc(C)o3)C2c2ccc(OCc3ccccc3)cc2)no1 (stereo not given) | 11.2% (inactive)
C[n+]1ccccc1C1CCCC/C1=N\Nc1ccc([N+](=O)[O-])cc1[N+](=O)[O-] (stereo not given) | -14.1% (inactive)
Cc1cc(NC(=O)C(C)SCC(=O)Nc2ccccc2N2CCCCC2)no1 (stereo not given) | -2.56% (inactive)
